USP28 block – inhibitors of human USP28 deubiquitinase | inhibition, % at 25 µM | 47,000 tested, 3% active | Q96RU2 | purified USP28, Ub-rhodamine cleavage fluorescence, 30 min
USP30 inh – human USP30 deubiquitinase inhibition; purified USP30, Ub-rhodamine cleavage fluorescence; inhibition, % at 25 µM; Q70CQ3; 47,000 tested, 5.3% active
USP17 block – inhibitors of human USP17 deubiquitinase; A8MUK1; purified USP17, Ub-rhodamine cleavage fluorescence, 3 h; inhibition, % at 50 µM; 47,000 tested, 6.5% active
Target sequence (A8MUK1 whole entry, looked up): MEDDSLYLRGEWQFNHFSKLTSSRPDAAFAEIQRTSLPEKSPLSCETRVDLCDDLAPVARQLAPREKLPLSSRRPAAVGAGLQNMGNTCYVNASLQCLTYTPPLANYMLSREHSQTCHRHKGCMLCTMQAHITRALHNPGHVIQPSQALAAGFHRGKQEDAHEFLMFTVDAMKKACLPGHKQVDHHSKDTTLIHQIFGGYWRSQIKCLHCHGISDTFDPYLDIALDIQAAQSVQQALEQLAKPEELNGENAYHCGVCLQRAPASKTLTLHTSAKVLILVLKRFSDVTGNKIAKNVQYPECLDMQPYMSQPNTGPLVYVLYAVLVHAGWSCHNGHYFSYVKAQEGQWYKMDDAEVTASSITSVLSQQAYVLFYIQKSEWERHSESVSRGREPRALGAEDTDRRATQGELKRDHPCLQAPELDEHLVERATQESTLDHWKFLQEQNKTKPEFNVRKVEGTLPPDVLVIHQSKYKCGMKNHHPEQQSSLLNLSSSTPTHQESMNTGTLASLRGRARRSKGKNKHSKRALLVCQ
USP8 inh – inhibitors of human USP8 deubiquitinase. P40818. purified USP8, Ub-rhodamine cleavage fluorescence, 30 min. inhibition, % at 20 µM. 47,000 tested, 4.2% active. AID 1645853
An asterisk follows results filed as active; . = not tested or not shown. A selection: hits, their analogues and other compounds. The true share with any hit is near 14%. Rule as the data show it: active = inhibition above about 30%; inactive = the rest.

SMILES	USP28 block	USP30 inh	USP17 block	USP8 inh
O=c1c2cc(-c3ccccc3)sc2n(Cc2ccc(F)cc2)c(=O)n1-c1ccccc1	-3	11	9	-9
O=C(CSc1cn(CC(=O)N2CCCCC2)c2ccccc12)Nc1ccc2c(c1)OCO2	10	18	8	-25
COc1cc(-n2c(=O)c3ccccc3n(CC(=O)NCCc3ccccc3)c2=O)cc(OC)c1OC	13	35*	17	26
CCCCN1Cc2sc(NC(=O)Nc3ccccc3C)nc2C1=O	1	8	4	18
Cc1cc(C)n(CC2CCCN2Cc2nc(-c3ccoc3)no2)n1 (stereo not given)	-36	-132	-29	-15
C/C(=C\c1ccccc1)CN1CCC(O)(c2ccc(C)cc2)CC1	11	12	13	34*
CCn1c(SCC(=O)Nc2ccccc2)nnc1-c1c[nH]c2ccccc12	-11	-12	-27	3
CC(=O)N1CC[C@@]2(C(=O)N3CCCC3)CCN(C(=O)Nc3cccc(Cl)c3)CC[C@@H]12	0	-12	-8	-58
COc1cc(-c2cc(C(=O)Nc3cc(C)[nH]n3)c3ccccc3n2)cc(OC)c1OC	2	51*	39*	-132
CC12CCC(=O)N1c1ccccc1C(=O)N2c1ccc(F)cc1 (stereo not given)	12	32*	11	2
COc1ccccc1CNC(=O)C1c2ccccc2C(=O)N1Cc1ccc(C)cc1 (stereo not given)	9	86*	75*	27
COc1cccc(C(C(=O)Nc2ccc(F)cc2)N(C(=O)c2cnccn2)c2cc(C)cc(C)c2)c1 (stereo not given)	10	13	20	15
Cn1cc(CC(=O)NCc2ccc3c(c2)OCO3)c2cccnc21	3	-7	-11	-31
CN1CCC(Nc2nnc(-c3nnc(C4CC4)o3)c3ccccc23)CC1	7	13	6	3
CC(C)c1cc(C(=O)N2CCC(C3Nc4ccccc4S(=O)(=O)N3)CC2)n[nH]1 (stereo not given)	3	22	6	1
O=C(Nc1cccc(F)c1)N1CCC2(C1)C(=O)Nc1ccccc12 (stereo not given)	0	-16	-7	-2
Cc1ccc2nc(C3CN(C(=O)c4cc(-c5ccc(F)cc5)nn4C)C3)[nH]c2c1	-1	-26	-25	-59
COC(=O)c1ccc(CNC(=O)COC(=O)c2cc(-c3ccccc3)nc3ccccc23)cc1	9	47*	9	15
Cc1ccc(S(=O)(=O)N2CCN(c3c(C)n(C)c(=O)n(C)c3=O)CC2)c(C)c1	10	16	11	13
O=C(Nc1ccccc1F)c1ccc(C(=O)c2ccccc2)cc1	13	13	35*	-45
COc1cc(-n2c(=O)c3ccccc3n(Cc3cccc(F)c3)c2=O)cc(OC)c1OC	13	35*	26	8
Cc1ccc(NC(=O)C2C3C=CC4(O3)C2C(=O)N(C2CCCCCC2)C4C(=O)NC2CCCCC2)cc1Cl (stereo not given)	-3	2	49*	11
Cc1ccc2c(c1)c(=O)c(C(=O)c1ccccc1)cn2CC(=O)Nc1ccc2c(c1)OCCO2	-5	-5	62*	30
Cc1cc(C)n(CC(=O)NCc2ccc(F)cc2F)c1-c1nc(C2CC2)no1	14	33*	31*	16
O=C(c1cnc2[nH][nH]c(=O)c2c1)c1cc(Cl)cc(Cl)c1O	55*	46*	89*	94*
SMILES	USP28 block	USP30 inh	USP17 block	USP8 inh
COc1cc2cc(CN(Cc3cccnc3)C(=O)Nc3ccc(Cl)cc3)c(=O)[nH]c2cc1OC	-13	40*	11	2
COC(=O)c1cc(NC(=O)Nc2ccc(OC(F)(F)F)cc2)ccc1N1CCOCC1	32*	-26	-1	-3
CNC(=O)c1ccc2nc(C)c(C)nc2c1	-3	-37	-2	1
O=C(CSc1cn(CC(=O)N2CCCCC2)c2ccccc12)Nc1ccc(Cl)cc1	7	27	38*	-1
NC(=S)N=Nc1c(O)[nH]c2ccc(Br)cc12	14	34*	22	2
COCCNC(=O)C1(C)Cn2nc(-c3ccco3)cc2C(=O)N1c1ccc(C)cc1 (stereo not given)	-29	-95	-1	-5
COc1ccc2c(CCNC(=O)CSc3nnnn3-c3ccc(C)cc3C)c[nH]c2c1	-3	-36	25	7
CNC(=O)c1cc2nc(N(C)C)n(-c3ccccc3)c2s1	19	-6	54*	77*
O=C(CSc1cnc2ccccc2n1)Nc1cccc(Cl)c1Cl	-7	-5	20	1
O=C(NC1CCN(Cc2ccccc2)CC1)c1ccc(-c2cncnc2)nc1	-5	-4	-3	1
Cc1ccc(-c2cn(CC(=O)N3CCN(c4ccccn4)CC3)c(=O)o2)cc1	20	36*	77*	30
O=C(CC1C(=O)Nc2nc3ccccc3n21)Nc1cccc2ccccc12 (stereo not given)	20	46*	17	55*
Cc1ccc2[nH]c(=O)c(CN(Cc3cccnc3)S(=O)(=O)c3ccccc3)cc2c1	-4	10	-7	0
Cc1cc(Cl)ccc1OCC(=O)Nc1ccccc1C(=O)Nc1ccccc1	-9	-3	0	-3
COc1ccc(-c2cnc(N)nc2C2CCCN2C(=O)C2CCC2)cc1 (stereo not given)	7	11	4	10
Cc1ccc2c(=O)c(C(=O)Nc3ccccc3)cn(CC(=O)NC3CCCCC3)c2n1	5	9	56*	-1
O=C(Nc1ccccc1Cl)N(Cc1cc2cc3c(cc2[nH]c1=O)OCCO3)C1CCCCC1	11	-6	52*	5
CN(C)C(CNC(=O)c1cccc(Oc2ccccc2)c1)c1ccccc1 (stereo not given)	-5	-4	-6	-6
Cc1cccc(Cn2cnc3c(nnn3Cc3ccccc3F)c2=O)c1	30*	-44	23	5
COCCN(C(=O)C(c1ccccc1)c1ccccc1)C1CCN(C)CC1	15	27	11	15
Cc1ccc(CCNC(=O)c2nn(C34CC5CC(CC(C5)C3)C4)cc2[N+](=O)[O-])cc1	23	47*	9	-19
O=C(CSc1nc2ncc(Cl)cc2[nH]1)Nc1ccc(OCc2ccccc2)cc1	-14	-58	38*	-5
CCOC(=O)C1CCCN(Cc2cc(=O)oc3cc(C)c(C(C)C)cc23)C1 (stereo not given)	0	-5	4	-5
COc1ccc(CCNC(=O)CCCCn2c(=O)c3ccccc3n(Cc3cccc(F)c3)c2=O)cc1OC	9	55*	60*	-3
CN(C(=O)C1(c2ccc(Cl)cc2)CC1)c1nc2c(s1)CCc1occc1-2	-6	-16	-4	-109
SMILES	USP28 block	USP30 inh	USP17 block	USP8 inh
COCC(=O)Nc1cc(F)c2nc(N3CCOCC3)ccc2c1	-2	-31	63*	89*
COCCNC(=O)c1cc2c(c3ccccc3n2CC2CC2)n1S(C)(=O)=O	-27	-86	-27	-102
O=C(COc1ccccc1-c1nnc(-c2ccccc2)o1)Nc1ccc(F)cc1F	3	35*	84*	32*
O=C(NCc1ccc(F)cc1)c1cn(CC2CCCO2)cc2c(=O)n(-c3ccccc3)nc1-2 (stereo not given)	-9	0	-2	-2
COc1ccc(C(=O)N2CCN(c3nc(C)cc(N4CCOCC4)n3)CC2)cc1	-20	-14	.	-18
CC(=O)Nc1ccc(C(=O)N2C[C@H]3C[C@H](COc4cccnc4)[C@@H](C2C)N3C)cc1 (stereo not given in full)	-4	1	1	0
N#Cc1ccc(NC(=O)Nc2cccn(Cc3ccccc3Br)c2=O)cc1	63*	30*	81*	90*
O=C(Nc1ccccc1)c1ccn(COc2ccccc2F)n1	25	-5	-2	4
Cn1c(C(=O)NCCc2ccc(S(N)(=O)=O)cc2)cc2sc(Cl)cc21	41*	2	24	3

Screening results from PubChem.
